The panel holds about 83,000 compounds, 20% with a hit somewhere; the sample as a whole holds those more often.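 Single-dose data. Exposure time 48 hours. Values below 10 considered active.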 A number with no mark means an inactive call. The source made the active and inactive calls.
Tested on: MDA-MB-468 breast
Experiment: NCI-60 one-dose screen, 48 h (100 = growth as untreated, 0 = no growth, -100 = all killed)
Settings: 10 µM unless noted

| Structure (SMILES) | growth |
| --- | --- |
| COC1=CC(c2ccc[nH]2)=N/C1=C\c1[nH]c(C)c(C(=O)OCc2ccccc2)c1C | -83.2% (active) |
| O=C1Nc2ccccc2/C1=C/c1cn(C[C@@H](O)Cn2c3ccccc3c(=O)c3ccccc32)c2ccccc12 | 79.6% |
| CCc1ccccc1-n1c(-c2ccc(OC)cc2)cc(-c2ccc(OC)cc2)c(C#N)c1=O | 96.9% |
| CC(O)Cc1c[nH]c(=O)[nH]c1=O (stereo not given) | 121% |
| Nc1ncc(-c2ccc3ncnc(N4CCc5ccc(Cl)cc54)c3c2)cc1C(F)(F)F | -36% (active) |
| CC(C)(C)OC(=O)NCCc1ccc(N)cc1 | 94.3% |
| O=C1C(=O)c2c(nc3ccc(C(F)(F)F)cn23)-c2ccccc21 | -65.9% (active) |
| COC(=O)[C@@]12CC[C@@H](C)[C@]3(C[C@@H](c4ccoc4)OC3=O)[C@H]1CC[C@@H]1O[C@@]12C | 106% |
| CC(=O)C1=C(C)NC(NNC(N)=S)=NC1c1ccccc1 (stereo not given) | 100% |
| N=c1ccccn1CCO | 113% |
| COc1cc(/C=C2/C=C(c3ccc(C(C)(C)C)cc3)N(CCc3ccc(S(N)(=O)=O)cc3)C2=O)cc(OC)c1OC | 55.6% |
| Cc1ccc(-c2cnc3sc(C(=O)NCCc4ccccc4)c(C)n23)cc1 | 93.1% |
| Clc1ccc2c(c1)c(-c1ccccc1)nc1nncn12 | 110% |
| COc1cccc(C2C3=C(COC3=O)N(CCO)c3cc4c(cc32)CCC4)c1 (stereo not given) | -51.6% (active) |
| S=c1[nH]nc(CSc2ncnc3c2c(-c2ccccc2)cn3-c2ccc(Cl)cc2)o1 | 108% |
| COc1ccc(C(C)=O)cc1N1C(=O)C2C(C1=O)C1(c3ccccc3)C(=O)C2(c2ccccc2)C(c2ccc(C)cc2)=C1c1ccc(C)cc1 (stereo not given) | 13.9% |
| COc1ccc(/C(=C\c2cc(OC)c(OC)c(OC)c2)C(=O)Nc2nc3ccc(Cl)cc3s2)cc1 | 96.4% |
| C#C[C@]1(O)CC[C@H]2[C@@H]3CC=C4c5sc(Nc6ncccc6C)nc5CC[C@]4(C)[C@H]3CC[C@@]21C | -8.36% (active) |
| CC(=O)NC(N)=S | 109% |
| O=S(=O)(Cc1cccc2c(CS(=O)(=O)c3ccc(Cl)cc3)cccc12)c1ccc(Cl)cc1 | 97% |

| Structure (SMILES) | growth |
| --- | --- |
| COc1ccc(Nc2nccc(Nc3ccc4[nH]ncc4c3)n2)cc1 | 44% |
| Clc1cc(Cl)cc(N2N=C(c3cccc(Nc4ccncc4)c3)CC2c2ccc(Br)cc2)c1 (stereo not given) | 44.9% |
| Cc1nccc2c3ccc(OCc4cn(Cc5ccc(Br)cc5)nn4)cc3n(CCCc3ccccc3)c12 | 93.4% |
| C#Cc1ccccc1NC(=O)c1sc2nc3c(cc2c1N)CCCCCC3 | 73.5% |
| Clc1ccc2oc3c(OCCCn4ccnc4)c4ccccc4nc3c2c1 | 66.5% |
| CCCCOP(=O)(OCCCC)C(C(=O)OCC)C(CC(=O)OCC)C(=O)OCC (stereo not given) | 124% |
| C#CCOc1ccc2ncnc(Nc3ccc(NC(=O)C=C)cc3)c2c1 | -22.3% (active) |
| C=C(C)[C@@H]1CC[C@]2(C(=O)NCCCN)CC[C@]3(C)[C@H](CC[C@@H]4[C@@]5(C)CC[C@H](O)C(C)(C)[C@@H]5CC[C@]43C)[C@@H]12 | -19.9% [100 µM] (active) |
| O=C1c2c(c3c4ccccc4n(CCCCCCBr)c3c3[nH]c4ccccc4c23)C(=O)N1O | -3.78% (active) |
| COc1cc(NCCC2CCCCN2)c2ncccc2c1OC (stereo not given) | 73.8% |
| COc1cc2c(cc1OC)-c1ccc3cc4c(cc3c1N(CCCn1ccnc1)C2)OCO4 | -63.7% (active) |
| OCc1cc(CN2CCCCC2)c(O)c2ncccc12 | 76.7% |
| COc1cc2oc(-c3ccc(NC(=O)c4ccccc4)cc3)cc(=O)c2c(OC)c1OC | 96.5% |
| CN(CCc1ccccc1)C(=S)N(C(=O)c1ccc([N+](=O)[O-])cc1)c1ccc(Cl)cc1 | 37.4% |
| N#Cc1c(-c2ccc(F)cc2)nc(N/N=C/c2cccc(O)c2)nc1N1CCOCC1 | 81.1% |
| CCOc1ccc(Nc2nc3c(s2)C(=O)c2ccccc2C3=O)cc1 | 68.8% |
| O=C1C(N2CCN(c3ccccc3)CC2)=C(Cl)C(=O)c2ncccc21 | -62.8% (active) |
| N#C/C(=C\c1ccc(Br)cc1)n1nnc2ccc(F)cc21 | -9.09% (active) |
| CC(C)(C)c1ccc(S(=O)(=O)N[C@H]2CC[C@H]3[C@@H]4CCc5cc(OS(=O)(=O)O)ccc5[C@H]4CC[C@]23C)cc1 | 58.6% |
| O=[N+]([O-])c1cc(S(=O)(=O)Oc2ccccc2)ccc1Cl | -78.1% (active) |

— PubChem BioAssay (NCI)
